Source: PubChem BioAssay AID1159580 (chemical genetic matrix, 2015)
Several values for one entry are separate records, joined by “and”; a condition that tells them apart may be missing. Equal entries are not always repeated. Hit rate of the full screen: of about 5,500 compounds, about 2,000 (36%) were called active. Another 18% or so got no clear call; they are omitted. No stated cut-off is given here; in the data, active means normalized growth mostly below about 0.91 (no sharp cut-off); inconclusive means no clear call, values can overlap the other calls; inactive means mostly above about 0.92. Some of the results follow.

Experiment: chemical genetic growth profiling, strain panel (AID 1159580);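 further: tested at 20 µM; growth read once vehicle control cultures reached saturation at 30 °C; 1 = growth at the plate median or of vehicle wells; lower values mean less growth of the strain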
Conditions: growth OD
[1] = S. cerevisiae deletion strains, locus YGR229C, strain SMI1, active compounds read low
[2] = S. cerevisiae deletion strains, locus YMR263W, strain SAP30, active compounds read low
[3] = S. cerevisiae deletion strains, locus YMR307W, strain GAS1, active compounds read low
[4] = S. cerevisiae deletion strains, locus YPL055C, strain LGE1, active compounds read low
[5] = S. cerevisiae deletion strains, locus YPL241C, strain CIN2, active compounds read low
[6] = S. cerevisiae deletion strains, locus YAL013W, strain DEP1, active compounds read low
[7] = S. cerevisiae deletion strains, locus YAL040C, strain CLN3, active compounds read low
[8] = S. cerevisiae deletion strains, locus YCL061C, strain MRC1 (second series), active compounds read low
[9] = S. cerevisiae deletion strains, locus YDR363W, strain ESC2, active compounds read low
[10] = S. cerevisiae deletion strains, locus YER002W, strain NOP16, active compounds read low
[11] = S. cerevisiae deletion strains, locus YNL175C, strain NOP13, active compounds read low
[12] = S. cerevisiae deletion strains, locus YNL197C, strain WHI3, active compounds read low
[13] = S. cerevisiae deletion strains, locus YNL224C, strain SQS1, active compounds read low
[14] = S. cerevisiae deletion strains, locus YOR083W, strain WHI5 (second series), active compounds read low

Measured: normalized growth

OC[C@H]1O[C@@H](n2cnc3c(NCc4ccco4)ncnc32)[C@H](O)[C@@H]1O
inactive: S. cerevisiae deletion strains, locus YBR021W, strain FUR4, active compounds read low 1.02 | S. cerevisiae deletion strains, locus YBR229C, strain ROT2, active compounds read low 1.01 | S. cerevisiae deletion strains, locus YCL029C, strain bik1, active compounds read low 1.01 | S. cerevisiae deletion strains, locus YDL035C, strain GPR1, active compounds read low 1.01 | S. cerevisiae deletion strains, locus YDL074C, strain BRE1, active compounds read low 1.05 | S. cerevisiae deletion strains, locus YDL101C, strain DUN1, active compounds read low 1.03 | S. cerevisiae deletion strains, locus YDL185W, strain tfp1, active compounds read low 1 | S. cerevisiae deletion strains, locus YDL192W, strain arf1, active compounds read low 1 | S. cerevisiae deletion strains, locus YDR101C, strain arx1, active compounds read low 1.02 | S. cerevisiae deletion strains, locus YDR150W, strain NUM1, active compounds read low 1.01 | S. cerevisiae deletion strains, locus YDR162C, strain NBP2, active compounds read low 1.02 | S. cerevisiae deletion strains, locus YDR318W, strain mcm21, active compounds read low 1 | S. cerevisiae deletion strains, locus YDR388W, active compounds read low 0.998 | S. cerevisiae deletion strains, locus YDR502C, strain sam2, active compounds read low 0.998 | S. cerevisiae deletion strains, locus YEL061C, strain CIN8, active compounds read low 1.01 | S. cerevisiae deletion strains, locus YER110C, active compounds read low 1 | S. cerevisiae deletion strains, locus YER155C, strain BEM2, active compounds read low 1.02 | S. cerevisiae deletion strains, locus YER167W, strain BCK2, active compounds read low 1 | S. cerevisiae deletion strains, locus YGL078C, strain dbp3, active compounds read low 0.999 | S. cerevisiae deletion strains, locus YGL086W, strain mad1, active compounds read low 1.02 | S. cerevisiae deletion strains, locus YGL248W, strain PDE1, active compounds read low 1.01 | S. cerevisiae deletion strains, locus YGR135W, strain pre9, active compounds read low 1 | [1] 1.02 | S. cerevisiae deletion strains, locus YGR252W, strain gcn5, active compounds read low 0.971 | S. cerevisiae deletion strains, locus YHR030C, strain SLT2, active compounds read low 1 and 1.06 | S. cerevisiae deletion strains, locus YHR079C, strain IRE1 (second series), active compounds read low 1.01 | S. cerevisiae deletion strains, locus YHR079C, strain IRE1, active compounds read low 1.04 | S. cerevisiae deletion strains, locus YHR094C, strain hxt1, active compounds read low 1 | S. cerevisiae deletion strains, locus YHR129C, strain ARP1, active compounds read low 1.02 | S. cerevisiae deletion strains, locus YHR200W, strain rpn10, active compounds read low 1.01 | S. cerevisiae deletion strains, locus YIL066C, strain RNR3, active compounds read low 1.01 | S. cerevisiae deletion strains, locus YIL073C, strain SPO22, active compounds read low 1.01 | S. cerevisiae deletion strains, locus YIL125W, strain kgd1, active compounds read low 1.01 | S. cerevisiae deletion strains, locus YIR030C, strain dcg1, active compounds read low 1.01 | S. cerevisiae deletion strains, locus YJL095W, strain BCK1, active compounds read low 1.06 and 1.02 | S. cerevisiae deletion strains, locus YJL134W, strain LCB3, active compounds read low 1.01 | S. cerevisiae deletion strains, locus YJL168C, strain set2, active compounds read low 1.01 | S. cerevisiae deletion strains, locus YJL187C, strain SWE1 (second series), active compounds read low 1.04 | S. cerevisiae deletion strains, locus YJR043C, strain POL32, active compounds read low 1.01 | S. cerevisiae deletion strains, locus YJR066W, strain TOR1, active compounds read low 0.974 | S. cerevisiae deletion strains, locus YKL009W, strain mrt4, active compounds read low 1.02 | S. cerevisiae deletion strains, locus YKL068W, active compounds read low 0.995 | S. cerevisiae deletion strains, locus YKL085W, strain MDH1 (second series), active compounds read low 0.993 | S. cerevisiae deletion strains, locus YKL085W, strain MDH1, active compounds read low 0.993 | S. cerevisiae deletion strains, locus YKL190W, strain CNB1, active compounds read low 1.01 | S. cerevisiae deletion strains, locus YKR001C, strain vps1, active compounds read low 1.01 | S. cerevisiae deletion strains, locus YLR039C, strain RIC1, active compounds read low 1.04 | S. cerevisiae deletion strains, locus YLR058C, strain SHM2, active compounds read low 1.02 | S. cerevisiae deletion strains, locus YLR102C, strain apc9, active compounds read low 1 | S. cerevisiae deletion strains, locus YLR113W, strain HOG1, active compounds read low 1.03 | S. cerevisiae deletion strains, locus YLR262C, strain YPT6, active compounds read low 1.06 | S. cerevisiae deletion strains, locus YLR268W, strain sec22, active compounds read low 1.04 | S. cerevisiae deletion strains, locus YLR330W, strain CHS5, active compounds read low 1.01 | S. cerevisiae deletion strains, locus YLR342W, strain FKS1 (second series), active compounds read low 1.01 | S. cerevisiae deletion strains, locus YLR371W, strain rom2, active compounds read low 1 | S. cerevisiae deletion strains, locus YLR418C, strain cdc73, active compounds read low 1.01 | S. cerevisiae deletion strains, locus YML016C, strain PPZ1, active compounds read low 1.01 | S. cerevisiae deletion strains, locus YML032C, strain rad52, active compounds read low 0.988 | S. cerevisiae deletion strains, locus YML124C, strain tub3, active compounds read low 0.996 | S. cerevisiae deletion strains, locus YMR078C, strain ctf18, active compounds read low 0.998 | S. cerevisiae deletion strains, locus YMR223W, strain ubp8, active compounds read low 1 | [2] 1.02 | [3] 1.04 | S. cerevisiae deletion strains, locus YNL067W, strain RPL9B, active compounds read low 1.04 | S. cerevisiae deletion strains, locus YNL183C, strain NPR1, active compounds read low 0.991 | S. cerevisiae deletion strains, locus YNL233W, strain BNI4, active compounds read low 1.05 | S. cerevisiae deletion strains, locus YNL250W, strain rad50, active compounds read low 1.02 | S. cerevisiae deletion strains, locus YNL271C, strain bni1, active compounds read low 1 | S. cerevisiae deletion strains, locus YNL298W, strain CLA4, active compounds read low 0.995 | S. cerevisiae deletion strains, locus YNL307C, strain MCK1, active compounds read low 1.01 | S. cerevisiae deletion strains, locus YNR052C, strain pop2, active compounds read low 0.996 | S. cerevisiae deletion strains, locus YOL147C, strain pex11, active compounds read low 0.998 | S. cerevisiae deletion strains, locus YOR061W, strain CKA2, active compounds read low 1.01 | S. cerevisiae deletion strains, locus YOR069W, strain VPS5, active compounds read low 1.01 | S. cerevisiae deletion strains, locus YOR136W, strain idh2, active compounds read low 1 | S. cerevisiae deletion strains, locus YOR144C, strain elg1, active compounds read low 0.987 | S. cerevisiae deletion strains, locus YOR184W, strain ser1, active compounds read low 0.999 | S. cerevisiae deletion strains, locus YOR231W, strain MKK1, active compounds read low 1.05 | S. cerevisiae deletion strains, locus YOR316C, strain cot1, active compounds read low 1 | [4] 1.03 | [5] 1 | S. cerevisiae deletion strains, locus YPL256C, strain CLN2, active compounds read low 1.06 | S. cerevisiae deletion strains, locus YPR119W, strain clb2, active compounds read low 1 | S. cerevisiae deletion strains, locus YPR141C, strain kar3, active compounds read low 1.01 | S. cerevisiae deletion strains, locus YPR163C, strain tif3, active compounds read low 1 | S. cerevisiae deletion strains, locus YPR167C, strain met16, active compounds read low 1.01 | S. cerevisiae deletion strains, strain wtn01, active compounds read low 1.04 | S. cerevisiae strains, strain wild type, active compounds read low 1.01
active: S. cerevisiae deletion strains, locus YOL012C, strain htz1 2.36 [resistant]

Cc1ccccc1CNc1ncnc2c1ncn2C1OC(CO)C(O)C1O (stereo not given)
inactive: [6] 1.01 | [7] 0.997 | [8] 0.999 | [9] 1.03 | [10] 1.01 | [1] 1.02 | [2] 1 | [11] 1.01 | [12] 0.995 | [13] 1.01 | S. cerevisiae deletion strains, locus YNL322C, strain KRE1, active compounds read low 1.01 | [14] 1.01 | [4] 1.01

CNc1ncnc2c1ncn2[C@@H]1O[C@H](CO)[C@H](O)C1O (stereo not given in full)
inactive: [6] 1.02 | [7] 1 | [8] 0.993 | [9] 0.996 | [10] 0.978 | [1] 1.01 | [3] 1.01 | S. cerevisiae deletion strains, locus YNL153C, strain GIM3, active compounds read low 1.01 | [11] 0.996 | [12] 0.999 | [13] 1 | [14] 1 | [5] 1
